# In PubChem BioAssay AID1729 (National Center for Advancing Translational Sciences (NCATS), 2009):
# Records with an inconclusive call do not appear. The source made the active and inactive calls. Calls come from the whole dose curve; as a rule, active = well fitted curve in the direction sought with a large enough effect; inconclusive = small, poorly fitted or top-dose-only effect, or effect the other way, or another doubt; inactive = no such curve, though single readings can be large or run the other way.
# Biological target: Epidermal growth factor receptor (Homo sapiens) (UniProt P00533)
# Sequence (P00533 whole entry T790M, looked up): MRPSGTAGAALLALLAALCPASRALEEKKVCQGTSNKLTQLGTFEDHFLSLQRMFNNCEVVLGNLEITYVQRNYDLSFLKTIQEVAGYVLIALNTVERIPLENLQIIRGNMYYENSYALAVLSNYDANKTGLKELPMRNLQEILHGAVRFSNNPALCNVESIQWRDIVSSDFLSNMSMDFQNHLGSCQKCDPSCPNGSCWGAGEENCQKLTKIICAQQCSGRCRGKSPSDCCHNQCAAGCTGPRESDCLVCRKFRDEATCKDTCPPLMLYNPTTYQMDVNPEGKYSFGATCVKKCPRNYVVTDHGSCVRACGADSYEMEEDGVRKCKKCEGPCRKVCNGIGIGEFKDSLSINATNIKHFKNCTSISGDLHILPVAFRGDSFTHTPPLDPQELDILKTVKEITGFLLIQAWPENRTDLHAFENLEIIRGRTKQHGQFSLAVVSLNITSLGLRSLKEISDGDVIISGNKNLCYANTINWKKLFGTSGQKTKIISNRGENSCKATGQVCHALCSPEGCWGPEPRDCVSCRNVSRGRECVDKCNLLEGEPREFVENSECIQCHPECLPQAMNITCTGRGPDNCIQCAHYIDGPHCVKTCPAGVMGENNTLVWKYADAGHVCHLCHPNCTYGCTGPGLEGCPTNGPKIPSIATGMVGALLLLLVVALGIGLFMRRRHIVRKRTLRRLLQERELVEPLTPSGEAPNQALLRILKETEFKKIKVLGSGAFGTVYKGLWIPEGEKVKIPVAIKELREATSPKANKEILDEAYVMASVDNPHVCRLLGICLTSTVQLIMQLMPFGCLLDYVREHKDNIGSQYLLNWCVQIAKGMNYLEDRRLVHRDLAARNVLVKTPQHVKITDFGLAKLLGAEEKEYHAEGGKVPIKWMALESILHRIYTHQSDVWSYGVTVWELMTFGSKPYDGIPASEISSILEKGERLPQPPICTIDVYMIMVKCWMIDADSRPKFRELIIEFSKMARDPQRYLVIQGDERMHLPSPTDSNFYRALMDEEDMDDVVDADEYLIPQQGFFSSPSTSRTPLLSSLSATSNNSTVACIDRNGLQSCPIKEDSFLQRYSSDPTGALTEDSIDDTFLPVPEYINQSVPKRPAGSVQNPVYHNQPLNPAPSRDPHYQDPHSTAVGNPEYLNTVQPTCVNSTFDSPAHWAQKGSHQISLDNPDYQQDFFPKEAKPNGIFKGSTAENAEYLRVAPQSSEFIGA
# Experiment: Assay for Inhibitors of the ERK Signaling Pathway using a Homogeneous Screening Assay: EGFR T790M Kinase Inhibition
# Source text: qHTS Assay for Inhibitors of the ERK Signaling Pathway using a Homogeneous Screening Assay
# NIH Chemical Genomics Center [NCGC]
# NIH Molecular Libraries Screening Centers Network [MLSCN]
# Assay Submitter (PI): Dr. Wei Zheng, NCGC/NIH
# The Ras/extracellular-signal-regulated kinase (ERK) mitogen activated protein (MAP) kinase signaling pathway (ERK1/2 cascade) plays is a key role in transmitting signals from the cell surface to the nucleus (Nishida and Gotoh 1993; Chang and Karin, 2001). The cascade is initiated by the small G-protein Ras, which recruits Raf […], where activation occurs. Alternatively, this pathway can be activated by elevating intracellular cAMP.
# Activation of the ERK pathway is essential in increased cell division and cell survival. Sustained and constitutive activation of the ERK pathway, however, has been linked to uncontrolled cell proliferation, increased cell survival, and tumor progression. Thus, the ERK has been as an attractive target for cancer chemotherapy in the past few years (Sebolt-Leopold and Herrera, 2004). […]
# The HTRF kinase assay (components supplied as kit by Cisbio) was chosen for the EGFR and EGFR mutant enzyme assays that applied the time resolved fluorescence resonance energy transfer (TR-FRET) principle. […]
row,SMILES,outcome
1,CCn1nc(-c2ccccc2)nc2c(=O)n(C)c(=O)nc1-2,inactive
2,Cc1nc2c(=O)n(C)c(=O)nc-2n(C)n1,inactive
